This is a sample that favours compounds with a hit; in the whole collection about 2.2% have one here.
ERG Ets-DNA blk – qHTS for Small Molecule Inhibitors of the ERG Ets/DNA interaction; fluorescence polarization, His-ERG Ets domain / labelled DNA; Potency, µM (series often up to 76.9 µM), inactives show at the top dose FP activity, negative = inhibition, usual class: inhibitors; hit rate 0.028% among 370,000; active = well fitted inhibition curve with a large enough effect in the polarisation, with a control signal flat; inconclusive = small, poorly fitted or top-dose-only effect, or effect the other way, or a change in a side signal; inactive = no such curve, though single readings can be large or run the other way; the % refers to the polarisation;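 also: polarization taken with two DNA probes labelled with fluorescein and Texas red; % of control where 0% means no effect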
Target sequence (P11308 whole entry, looked up, the tested form may be a part): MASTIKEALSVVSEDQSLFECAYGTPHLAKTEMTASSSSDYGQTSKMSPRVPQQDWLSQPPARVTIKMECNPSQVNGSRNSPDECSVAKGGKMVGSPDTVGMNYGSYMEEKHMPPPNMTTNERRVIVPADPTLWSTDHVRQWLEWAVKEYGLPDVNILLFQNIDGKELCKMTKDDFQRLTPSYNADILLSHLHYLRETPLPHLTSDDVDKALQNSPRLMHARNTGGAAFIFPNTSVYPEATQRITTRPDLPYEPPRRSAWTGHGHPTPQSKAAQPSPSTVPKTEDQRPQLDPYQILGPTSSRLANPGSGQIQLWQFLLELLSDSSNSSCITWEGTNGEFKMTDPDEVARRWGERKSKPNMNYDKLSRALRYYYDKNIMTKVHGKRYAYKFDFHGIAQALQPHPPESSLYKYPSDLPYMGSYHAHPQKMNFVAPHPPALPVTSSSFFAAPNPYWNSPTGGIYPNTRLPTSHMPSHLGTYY
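His-tagged ERG Ets domain (1 uM in the protein solution; 300mM KCl, 50mM Tris-HCl, 1mM EDTA, 1mM DTT, pH 7.5) received compound, then a probe mix of 5 nM fluorescein-DNA and 100nM Texas-615-DNA. Fluorescence polarization was read for both dyes.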
Mito fusion act – qHTS Assay for Small Molecule Inhibitors of Mitochondrial Division or Activators of Mitochondrial Fusion. S. cerevisiae fusion-defective mutant growth rescue, CellTiterGlo 48 h. Potency, µM (doses to about 46.1 µM), inactives show at the highest dose growth rescue (activation), actives largely listed as activators. hit rate 0.23% among 320,000. AID 485298, 2010; also: % of control where 0% means no effect; nearly all actives have a fitted effect of over 45% in size
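Luminescent cell viability in 1536-well qHTS format served as the measure of rescued growth in ts fusion-mutant S. cerevisiae cultured on non-fermentable YPEG for 48 hours at 37C.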
TDP-43 yeast inh – qHTS of TDP-43 Inhibitors; TDP-43 expressing yeast growth rescue, BacTiter-Glo, 24 h; Potency, µM (doses to about 46.1 µM), inactives show at the top dose growth rescue (activation), actives largely listed as activators; hit rate 1.8% among 410,000; AID 652104, 2013; also: % of control where 0% means no effect; nearly all actives have a fitted effect of over 50% in size
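Cell-based yeast growth screen: TDP-43 expression induced in galactose, inoculum OD600=0.02 after raffinose pregrowth to mid-log. Read-out BacTiter-Glo luminescence at 24 hr, 30 deg C; inhibition of toxicity seen as signal increase.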
FUS yeast rescue – qHTS for Suppressors of FUS Proteinopathy: Primary screen using FUS-linked yeast assay. AID 1347120, 2019. Potency, µM (highest dose often 76.6 µM), usual class: activators. hit rate 0.24% among 390,000. S. cerevisiae FUS-expressing, growth rescue, OD600, 24 h;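 also: plate controls were DMSO vehicle for no effect and reference control for full effect; nearly all actives have a fitted effect of over 55% in size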
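Restored growth of FUS-toxic S. cerevisiae, read as 600 nm absorbance after 24 h at 30C in galactose medium (starting OD 0.005). Controls CP55940 and DMSO.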
Abeta yeast res – qHTS for compounds that reverse cellular toxicity of Amyloid beta (A-beta) peptide in yeast: Primary Screen; yeast expressing A-beta42, growth rescue, OD600, 48 h; response scale: 0% DMSO, 100% iron-clioquinol control; Potency, µM (series often up to 46.1 µM), hits mostly activators; hit rate 0.063% among 410,000; AID 1347071, 2019; also: nearly all actives have a fitted effect of over 55% in size
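Yeast A-beta toxicity model in growth medium with pinned compounds, 48 h at 30 C; growth read as absorbance at 600 nm. Normalized to FeCl3/clioquinol equimolar mix (positive) and DMSO (negative).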
aSyn rescue – qHTS of alpha-syn Inhibitors; Yeast expressing alpha-synuclein, growth rescue, BacTiter-Glo, 24 h; Potency, µM (top dose mostly 46.1 µM), for the others: at the highest dose growth rescue (activation), actives largely listed as activators; hit rate 0.14% among 370,000; also: % of control where 0% means no effect; nearly all actives have a fitted effect of over 65% in size
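Readout is rescue of growth in alpha-synuclein-expressing yeast, so inhibitors of toxicity appear as activators. Growth after 24 hr at 30 deg C in galactose medium is quantified by luminescence.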
* hit, by the source's call; i = inactive; ? = inconclusive; / = no result shown; [ ] = another dose, or the depositor's remark. Unless noted, calls follow the shape of the dose curve; as a rule, active = well fitted curve in the direction sought with a large enough effect; inconclusive = small, poorly fitted or top-dose-only effect, or another doubt; inactive = no such curve, though single readings can be large; an effect the other way counts as inactive or inconclusive. Potency is read from the fitted curve at half-maximal effect.

SMILES	ERG Ets-DNA blk	Mito fusion act	TDP-43 yeast inh	FUS yeast rescue	Abeta yeast res	aSyn rescue
C(=C\c1ccccc1)/CNn1cnnc1	-0.7%	1.7%	8.2%	/	i	1.9%
Nc1ccc2c(c1)C(=O)N(c1cccc3ccccc13)C2=O	0.4%	0.3%	14.1µM*	i	i	11.2%
COc1ccc(NC(=O)C2(C)CCN2C(=O)c2ccccc2CCc2ccccc2)cc1OC (configuration not stated)	/	/	17.8µM*	?	i	11.8%
COc1ccc(-c2ccc(C(=O)N3CCN(C)CC3)c3occc23)c(C)c1	/	/	3.9%	i	i	-1.3%
CC1(c2nnc(-c3ccccc3)o2)CC(c2cccc(Cl)c2)=NO1 (configuration not stated)	8.0%	3.16µM*	?	i	i	17.1%
Cc1ccc(CNC(=O)O[C@H]2CC[C@@]34CCCN3C(=O)CCC[C@H]4C2)o1	/	/	/	i	/	/
C=CCN(Cc1ccc(OC)cc1OC)C(C#CCCCC)c1ccccc1 (configuration not stated)	/	/	/	i	/	/
CCC[C@H]1[C@@H](OC(=O)NCc2cccnc2)CC[C@@]23CCCN2C(=O)CCC[C@@H]13	/	/	/	i	/	/
O=C(/C(=N/O)c1ccccc1)c1ccccc1	-7.8%	/	22.4µM*	i	i	5.5%
Cc1ccccc1OCc1nc2ccccc2n1C	5.3%	-15.0%	17.8µM*	i	i	-15.7%
CCOc1ccccc1NC(=O)c1cnccn1	-1.3%	2.9%	11.2µM*	i	i	-9.0%
COc1cc(NC(=O)c2cc(C)on2)cc(C(=O)Nc2cccc(C(F)(F)F)c2)c1	-3.3%	-50.0%	12.6µM*	i	i	1.2%
CC(CNC(=O)c1cc(-c2ccccc2)n[nH]1)c1ccccc1 (configuration not stated)	-0.6%	/	35.5µM*	i	i	/
O=C(Nc1cccc(Cl)c1)OC1CCC12CCC(c1ccccc1)CC2 (configuration not stated)	/	/	/	i	/	/
Cn1cccc1C(=O)N1CCN(S(=O)(=O)c2ccc([N+](=O)[O-])cc2)CC1	/	/	/	i	/	/
Cc1cccc(-n2nnnc2SCC(=O)NCC2CCCO2)c1 (configuration not stated)	-2.5%	17.8µM*	-19.9%	i	i	-5.1%
COc1ccc(C(C)NC(=O)CN(c2cc(OC)ccc2OC)S(=O)(=O)c2ccccc2)cc1 (configuration not stated)	-0.5%	/	-3.4%	?	i	/
N/C(=N\OC(=O)c1ccc(Br)cc1)c1cccc([N+](=O)[O-])c1	2.6%	0.6%	10µM*	i	i	-17.1%
COc1cccc(OCc2nc3ccccc3n2Cc2ccccc2C)c1	4.4%	/	22.4µM*	i	?	/
O=c1[nH]c2ccccc2c(O)c1-c1ccccc1	-9.1%	12.7%	4.0%	i	i	5.5%
CCOc1ccc(C2NC(=O)c3c(COC)cc(C)nc3N2Cc2ccccc2)cc1OC (configuration not stated)	-3.4%	/	3.4%	i	i	/
CCOc1ccc(NC(=O)C(CC)n2nc(-c3ccc(C)c(C)c3)ccc2=O)cc1 (configuration not stated)	-1.0%	/	18.6%	i	i	/
CC1(C(=O)Nc2cccc(OC(F)(F)F)c2)Cc2c(-c3ccc4c(c3)OCO4)ccnc2O1 (configuration not stated)	/	/	0.3%	i	i	3.55µM*
O=C(c1cc(=O)c2ccccc2o1)N1CCN(c2cccc(Cl)c2)CC1	2.6%	6.3%	?	i	i	2.2%
CCn1c(=O)sc2cc(NS(=O)(=O)c3ccc(F)c(C)c3)ccc21	0.6%	/	0.0%	i	i	/
SMILES	ERG Ets-DNA blk	Mito fusion act	TDP-43 yeast inh	FUS yeast rescue	Abeta yeast res	aSyn rescue
CC(=O)NC(c1ccccc1)c1cc(Cl)c2cccnc2c1O (configuration not stated)	-11.8%	2.9%	4.8%	i	?	?
COc1cccc(C(=O)NCCSCc2ccccc2Cl)c1	17.2%	3.7%	?	?	i	0.1%
O=S(=O)(NCCc1ccccc1)c1cnc(Cl)c(Br)c1	4.9%	10.1%	11.2µM*	/	i	13.0%
CCCCn1nnnc1C(c1ccccc1)N1CCN(c2c(Cl)cncc2Cl)CC1 (configuration not stated)	/	/	22.4µM*	i	i	-0.7%
O=C(Nc1ccccc1Sc1ccccc1)c1ccc(F)cc1	-6.4%	11.2%	14.8%	i	14.1µM*	-8.6%
COc1cc2c(cc1OC)CN(C(=O)Nc1ccccc1)CC2	6.0%	1.2%	?	i	i	-1.8%
CCN(CC)c1ccc(-c2nn3c(-c4ccccc4Cl)nnc3s2)cc1	/	/	/	31.6µM*	/	/
CCCCn1nnnc1C(c1ccccc1)N1CCN(c2ccccc2)CC1 (configuration not stated)	/	/	5.2%	i	i	22.3%
CCOC(=O)c1ccc(NS(=O)(=O)c2ccc3[nH]c4c(c3c2)CCCCC4)cc1	-4.6%	/	5.7%	?	i	?
N/C(Cc1cccc2ccccc12)=N\OC(=O)COc1ccccc1	/	8.9%	22.4µM*	/	i	-23.8%
Cc1ccc(C2CCN(C(=O)Nc3ccccc3)C2)cc1 (configuration not stated)	2.5%	-1.0%	10µM*	i	i	7.3%
O=C1/C(=C/c2cccc(Br)c2)SC(=S)N1CCC(=O)N(CCO)c1ccccc1	33.4%	3.0%	3.5%	i	i	2.2%
Cc1cc(S(=O)(=O)Nc2ccc3cn[nH]c3c2)c(C)cc1Cl	-1.6%	11.2µM*	-8.8%	i	i	15.1%
C/C(=N\NC(=S)NCC(C)(C)C)c1cc(F)cc(F)c1O	30.9%	2.6%	12.6µM*	i	?	8.5%
O=S(=O)(c1ccc(F)cc1)N1CCN(c2nc(-c3ccccc3)nc3ccccc23)CC1	/	/	/	/	/	0.5%
COc1ccc(-c2cc(-c3ccc(OC)c(OC)c3)n[nH]2)c(O)c1	0.6%	-5.5%	?	/	i	-6.9%
S=C(N/N=C/c1ccccc1)N1CCOCC1	-11.6%	-2.9%	22.4µM*	/	?	-8.2%
Cn1c(NC2=NC3(CCCC3)C3=C(CCCC3=O)N2)nc2ccccc21	/	/	/	i	/	/
